Sampled rows, rich in hits. Any-hit rate of the full collection: about 6.7%.
KB-V1 cytotox: KB-V1 MDR subline cytotoxicity; actives 3.4% (n = 400,000); Potency, µM (doses to about 46.1 µM), actives largely listed as cytotoxic; KB-V1 MDR cells viability, CellTiter-Glo, 72 h; also: % is scaled to controls: 0 for no effect and ±100 for the full control effect; nearly all actives have a fitted effect of over 60% in size
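Readout: CellTiter-Glo luminescence, 10 min after addition. Cells: KB-V1 MDR subline, 72 h at 37 degrees C with compound. Analysis: corrected, normalized data fitted to concentration-effect curves.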
KB-3-1 cytotox: KB-3-1 parental cell cytotoxicity. Potency, µM (highest dose often 46.1 µM), usual class: cytotoxic. KB-3-1 viability, CellTiter-Glo ATP luminescence, 72 h. actives 1.4% (n = 400,000); also: % is scaled to controls: 0 for no effect and ±100 for the full control effect; nearly all actives have a fitted effect of over 60% in size
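Multi-concentration cytotoxicity screen in KB-3-1 cells grown in DMEM lacking phenol red with 10% FBS. After 72 h at 37 °C with compound, ATP-dependent luminescence was recorded.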
PINK1 expr mod: PINK1 expression modulation; PINK1 immunofluorescence, high-content cytometry, 24 h; Potency, µM (top dose mostly 76.6 µM), for the others: top-dose activation (PINK1 increase), hits mostly activators; actives 0.2% (n = 410,000); active = well fitted activation curve with a large enough effect; inconclusive = small, poorly fitted or top-dose-only effect; cell line not stated here; also: % of control where 0% means no effect; nearly all actives have a fitted effect of over 65% in size
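Compound titrations (5 concentrations, 24 h) on a stable cell line; DMSO and CCCP controls. Endpoint: fixed-cell PINK1 immunofluorescence with mitochondrial, cell and nuclear markers, scanned by microplate cytometer.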
MCF10A rereplic: DNA re-replication induction in MCF 10a cells; Potency, µM (top dose mostly 46.1 µM), without a hit: at the highest dose activity, positive = re-replication, actives largely listed as activators; actives 2.9% (n = 350,000); MCF 10A DNA re-replication, Hoechst nuclear intensity, 48 h; also: % of control where 0% means no effect; nearly all actives have a fitted effect of over 50% in size
SW480 rereplic: induces DNA re-replication in SW480 colon adenocarcinoma cells. SW480 DNA re-replication, Hoechst DNA content imaging, 48 h. actives 1.8% (n = 340,000). Potency, µM (doses to about 46.1 µM), without a hit: at the top dose re-replication activation, most hits filed as activators; also: % of control where 0% means no effect; nearly all actives have a fitted effect of over 55% in size
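Readout is total intensity of Hoechst-stained nuclei, excited at 405 nm and collected at 500-530 nm. Compound treatment lasted 48 hr at 37 C in 5% CO2 before staining.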
Starred values were filed as active, the others as inactive; i = inactive; ? = inconclusive; . = no result shown; [ ] = another dose, or the depositor's remark. Unless noted, calls follow the shape of the dose curve; as a rule, active = well fitted curve in the direction sought with a large enough effect; inconclusive = small, poorly fitted or top-dose-only effect, or another doubt; inactive = no such curve, though single readings can be large; an effect the other way counts as inactive or inconclusive. Potency is read from the fitted curve at half-maximal effect.

SMILES | KB-V1 cytotox | KB-3-1 cytotox | PINK1 expr mod | MCF10A rereplic | SW480 rereplic
C#CC[N+](C)(C)CCCCCCCC | i | 5.17µM* | 2.8% | 10.9% | -0.5%
CC(C)(C)C(=O)/C(=C/c1ccc(Cl)cc1)n1cncn1 | ? | ? | -1.6% | 6.51µM* | ?
COc1ccc(C)cc1NC(=O)c1cnc2ccc(C)cn2c1=O | i | i | 0.1% | . | .
COc1ccccc1CNC(=O)[C@@H]1CCCN1C(=O)C1CCN(S(=O)(=O)c2ccc(C)cc2)CC1 | 16.4µM* | i | 3.9% | 0.5% | -0.6%
Cc1cc(S(=O)(=O)Nc2ccc3ccccc3c2)c(C)s1 | 3.26µM* | ? | 16.5%[38.3 µM] | 6.51µM* | ?
COC(=O)C1CC23C=CCN4CCC5(c6ccccc6NC15C2C)C43 (centres undefined) | ? | 1.03µM* | 13.1% | ? | 0.92µM*
CN1CCCN(C(=O)[C@@H]2C[C@@H](Sc3nc4ccccc4[nH]3)CN2Cc2ccc(OC(F)(F)F)cc2)CC1 | . | . | 0.1% | . | .
CCN(CC)S(=O)(=O)c1ccc2c(c1)N(CC(=O)Nc1c(C)cccc1C)C(=O)C1CCCN21 (centres undefined) | . | . | 0.7% | . | .
Cc1ccc(S(=O)(=O)c2nc(S(=O)(=O)c3ccccc3)sc2N2CCN(CCO)CC2)cc1 | ? | 20.6µM* | -0.7% | 17.0% | -1.0%
CCN(CC)C(=O)c1sc2c(c1C)c(=O)n(-c1ccccc1)c(=O)n2Cc1c(C)cc(C)cc1C | i | i | 2.1% | . | .
COc1ccccc1CN1CCC(CNC(=O)c2cnn(-c3ccc(Cl)cc3)c2C2CCN(C(=O)OC(C)(C)C)CC2)CC1 | ? | 16.4µM* | -2.6% | . | .
CCOc1ccc(CNC(=O)c2cnc3sc(N(CC)CC)nn3c2=O)cc1OC | . | . | -0.8% | . | .
CCN(CC)c1cc(C(F)(F)F)nc(-c2ccccn2)n1 | 18.4µM* | i | 8.1%[38.3 µM] | ? | ?
COCCNC(=O)[C@H](CSCc1ccccc1)N1Cc2ccccc2C1=O | 9.2µM* | i | 1.7% | -2.0% | -6.9%
CC(=O)Nc1cccc(C(=O)Nc2ccccc2N2CCOCC2)c1 | 14.6µM* | 16.4µM* | 13.5%[38.3 µM] | ? | ?
CC(C)(C)c1ccccc1OCC(=O)Nc1ccccc1C(=O)NCc1cccnc1 | 18.4µM* | i | 2.6% | ? | 9.7%
COc1ccc(NC(=O)CSc2nnc3c(n2)[nH]c2ccc(S(=O)(=O)N(C)C)cc23)c(OC)c1 | . | . | 1.3% | . | .
CCOC(=O)c1c(C)[nH]c(CCC(=O)Nc2ccc(N(CC)CC)cc2C)c1C | . | . | -0.1% | . | .
Nn1cnnc1N/N=C/c1cc(Br)cc(Br)c1O | 2.31µM* | ? | 1.1% | ? | ?
O=C(CSc1ccc(Cl)cc1)N/N=C/c1ccc([N+](=O)[O-])o1 | i | i | ? | 9.2µM* | 20.6µM*
O=C(NC(Cc1c[nH]c2ccccc12)C(=O)O)c1cccs1 (centres undefined) | i | i | -0.4% | -40.8% | -5.9%
COc1ccc(OC)c(NC(=O)CSc2nc3ccccc3cc2Cc2ccccc2)c1 | i | i | 2.8%[38.3 µM] | 14.6µM* | 29.6%
CCOC(=O)C/C(=N\Nc1ncnc2ccccc12)c1ccccc1 | 16.4µM* | i | -0.3% | 28.1% | -3.7%
CC(C)C(=O)N1CCCC1(C)C(=O)Nc1ccc(F)cc1 (centres undefined) | i | i | 2.2% | . | .
N#CC1=C2SCC(O)(c3ccccc3)N2C(=O)CC1c1ccccc1 (centres undefined) | 1.84µM* | 1.3µM* | 13.7% | 5.8µM* | 11.6µM*
SMILES | KB-V1 cytotox | KB-3-1 cytotox | PINK1 expr mod | MCF10A rereplic | SW480 rereplic
COc1cccc(-c2cnc(-c3ccncc3)nc2C2CCN(C(=O)Cc3csc(C)n3)CC2)c1 | . | . | -0.5% | . | .
CN(C(=O)C1CCC1C(=O)O)c1nc(-c2ccc(Cl)s2)cs1 (centres undefined) | i | i | -1.1% | -10.3% | 12.1%
Cc1cccc(NC(=O)c2cc([N+](=O)[O-])ccc2NC2CCCCC2)c1 | 13µM* | i | 16.1% | -3.9% | 65.1%
COC(=O)C1=C(C)N(Cc2ccccc2)C(=NCc2ccc(OC)cc2)N[C@H]1c1cccc(F)c1 | ? | ? | -1.7% | 3.7% | ?
O=C(Nc1cccc2ccccc12)c1ccc2sc([C@H]3C[C@H](O)[C@@H](CO)O3)nc2c1 | i | i | 3.4% | . | .
COc1ccccc1C1CN(Cc2ccc(Sc3nncn3C)o2)Cc2ccccc2O1 (centres undefined) | . | . | 0.5% | . | .
